Inconclusive results are not listed. The source made the active and inactive calls. Unless noted, the call rests on the fitted dose curve; in most records, active means well fitted curve in the direction sought with a large enough effect; inconclusive means small, poorly fitted or top-dose-only effect, or another doubt; inactive means no such curve, though single readings can be large; an effect the other way counts as inactive or inconclusive.
Tests used:
[1] = tested on: 3D7; assay: qHTS profiling for inhibitors of Plasmodium falciparum proliferation (AID 504749); further: nearly all actives have a fitted effect of over 60% in size; further: potency means the concentration at half of the fitted maximal effect; settings: P. falciparum in erythrocytes, SYBR Green DNA, 72 h; series mostly up to 28.7 µM
Summary of the method: (§1)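 Infected RBCs, 0.3% parasitemia/2.5% Hct final; cpd 72 h, 37 C, 5% CO2; lysis buffer with saponin/triton/SYBR Green I, o/n RT dark; FI 485/535; norm. to artemisinin (0.29 uM) and DMSO.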

[2] = tested on: 7G8; assay: as above; settings: P. falciparum in erythrocytes, SYBR Green DNA, 72 h; series mostly up to 28.7 µM
Summary of the method: as §1

[3] = tested on: CP185; assay: as above; settings: P. falciparum in erythrocytes, SYBR Green DNA, 72 h; series mostly up to 28.7 µM
Summary of the method: as §1

[4] = tested on: CP191; assay: as above; settings: P. falciparum in erythrocytes, SYBR Green DNA, 72 h; series mostly up to 28.7 µM
Summary of the method: as §1

[5] = tested on: CP194; assay: as above; settings: P. falciparum in erythrocytes, SYBR Green DNA, 72 h; series mostly up to 28.7 µM
Summary of the method: as §1

[6] = tested on: CP201; assay: as above; settings: P. falciparum in erythrocytes, SYBR Green DNA, 72 h; series mostly up to 28.7 µM
Summary of the method: as §1

[7] = tested on: CP211; assay: as above; settings: P. falciparum in erythrocytes, SYBR Green DNA, 72 h; series mostly up to 28.7 µM
Summary of the method: as §1

[8] = tested on: CP250; assay: as above; settings: P. falciparum in erythrocytes, SYBR Green DNA, 72 h; series mostly up to 28.7 µM
Summary of the method: as §1

[9] = tested on: CP252; assay: as above; settings: P. falciparum in erythrocytes, SYBR Green DNA, 72 h; series mostly up to 28.7 µM
Summary of the method: as §1

[10] = tested on: CP256; assay: as above; settings: P. falciparum in erythrocytes, SYBR Green DNA, 72 h; series mostly up to 28.7 µM
Summary of the method: as §1

[11] = tested on: CP297; assay: as above; settings: P. falciparum in erythrocytes, SYBR Green DNA, 72 h; series mostly up to 28.7 µM
Summary of the method: as §1

[12] = tested on: CP315; assay: as above; settings: P. falciparum in erythrocytes, SYBR Green DNA, 72 h; series mostly up to 28.7 µM
Summary of the method: as §1

[13] = tested on: JCK; assay: as above; settings: P. falciparum in erythrocytes, SYBR Green DNA, 72 h; series mostly up to 28.7 µM
Summary of the method: as §1

[14] = Cell Viability - LYMP2-004 (AID 966); settings: LYMP2-004 lymphoblastoid cell viability, qHTS; series mostly up to 92.2 µM; further: nearly all actives have a fitted effect of over 65% in size
Summary of the method: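 Cells seeded 2500/well, rested 5 hr at 37 C, dosed across a concentration series, incubated 24 hr at 37 C, then CellTiter-Glo added for 30 min at room temperature and luminescence read. Hill fitting gave AC50.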

[15] = MultiTox-Fluor Cytotoxicity Assay - LYMP1-002 - Dead Cells (AID 960); settings: LYMP1-002 lymphoblastoid cells, dead-cell protease fluorescence; series mostly up to 46.1 µM;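 further: cells exposed to compound for 16 h at 37 °C; nearly all actives have a fitted effect of over 60% in size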
Summary of the method: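 LYMP1-002 cells 2500/well; 5 hr 37 C pre-incubation; compound 16 hr 37 C; MultiTox-Fluor reagent 60 min RT; dead-cell fluor Ex/Em 485/520. Norm. to DMSO (0%) vs 15 uM tetraoctylammonium bromide (100%); Hill AC50.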

[16] = Cell Viability - SK-N-SH (AID 435; calls by dose curve; further: potency means the concentration at half of the fitted maximal effect); settings: SK-N-SH neuroblastoma cell viability qHTS
Summary of the method: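 qHTS cytotoxicity: CellTiter-Glo ATP luminescence after 40 h compound exposure of human neuroblastoma SK-N-SH cells at 37 °C. AC50 derived by Hill-equation fitting, with DMSO as basal and 100 uM tamoxifen as full inhibition.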

[17] = target: Retinoic acid receptor RXR-alpha (Homo sapiens) (UniProt P19793); assay: qHTS assay for small molecule agonists of retinoid X receptor alpha signaling (AID 588544; calls by dose curve); settings: HEK293T RXRa-UAS-bla, beta-lactamase reporter, 18 h; series mostly up to 76.7 µM
[18] = target: ATP-dependent 6-phosphofructokinase (Trypanosoma brucei brucei) (UniProt O15648); assay: qHTS Assay to Find Inhibitors of T. brucei phosphofructokinase: hit validation (AID 492961);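 further: luminescence reports ADP formed as PFK phosphorylates fructose-6-phosphate with ATP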; settings: T. brucei PFK, ADP-Glo luminescence; series mostly up to 51.4 µM
Summary of the method: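 Measures ADP output of PFK (1.25 nM) at 0.1 mM ATP, 0.5 mM F6P, pH 8.0 TEA buffer with 5 mM MgCl2. No-enzyme wells define full inhibition; uninhibited enzyme wells define zero.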

[19] = tested on: DIV14; assay: qHTS profiling for inhibitors of Plasmodium falciparum proliferation (AID 504749); further: nearly all actives have a fitted effect of over 60% in size; further: potency means the concentration at half of the fitted maximal effect; settings: P. falciparum in erythrocytes, SYBR Green DNA, 72 h; series mostly up to 28.7 µM
Summary of the method: as §1

[20] = Cell Viability - LYMP2-003 (AID 965); settings: LYMP2-003 lymphoblastoid cell viability; series mostly up to 92.2 µM;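 further: cells exposed to compounds for 24 h before reading; nearly all actives have a fitted effect of over 50% in size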; further: potency means the concentration at half of the fitted maximal effect
Summary of the method: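 CellTiter-Glo luminescence quantified ATP loss after 24 h compound treatment of LYMP2-003 lymphoblastoid cells at 37 C. Titration series were fitted with the standard Hill equation to give AC50.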

Measured: Potency

Retinoic acid receptor RXR-alpha (Homo sapiens), sequence (P19793 whole entry, looked up): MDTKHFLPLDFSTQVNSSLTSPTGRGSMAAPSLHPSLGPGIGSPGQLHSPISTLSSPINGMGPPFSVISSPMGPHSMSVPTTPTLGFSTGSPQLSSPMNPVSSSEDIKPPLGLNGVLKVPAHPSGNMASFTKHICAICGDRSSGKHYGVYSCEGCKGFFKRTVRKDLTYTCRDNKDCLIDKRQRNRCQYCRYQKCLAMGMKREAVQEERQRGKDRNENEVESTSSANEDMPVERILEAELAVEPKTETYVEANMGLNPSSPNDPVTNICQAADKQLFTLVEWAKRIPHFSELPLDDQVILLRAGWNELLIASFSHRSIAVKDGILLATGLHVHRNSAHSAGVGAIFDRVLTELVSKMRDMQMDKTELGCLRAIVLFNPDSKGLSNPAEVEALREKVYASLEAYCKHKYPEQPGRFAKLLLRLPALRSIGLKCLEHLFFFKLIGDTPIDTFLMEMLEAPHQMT
ATP-dependent 6-phosphofructokinase (Trypanosoma brucei brucei), sequence (O15648 whole entry, looked up): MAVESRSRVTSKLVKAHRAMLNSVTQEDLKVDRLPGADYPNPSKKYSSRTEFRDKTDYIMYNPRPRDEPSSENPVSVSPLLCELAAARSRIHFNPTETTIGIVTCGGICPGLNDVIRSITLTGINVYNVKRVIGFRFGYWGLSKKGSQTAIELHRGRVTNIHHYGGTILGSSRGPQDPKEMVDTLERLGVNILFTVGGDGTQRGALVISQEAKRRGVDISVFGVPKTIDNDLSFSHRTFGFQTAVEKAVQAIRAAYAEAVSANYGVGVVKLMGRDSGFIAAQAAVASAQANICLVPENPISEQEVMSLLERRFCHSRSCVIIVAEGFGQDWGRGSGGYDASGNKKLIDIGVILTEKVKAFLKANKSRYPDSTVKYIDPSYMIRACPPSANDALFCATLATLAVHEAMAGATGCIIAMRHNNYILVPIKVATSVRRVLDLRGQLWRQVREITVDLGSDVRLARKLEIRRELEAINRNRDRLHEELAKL

CO/N=C(/C(=O)N[C@@H]1C(=O)N2C(C(=O)O)=CCS[C@H]12)c1csc(N)n1
not listed: [14] | [15] | [16] | [17] | [18] | [19] | [20]
inactive: all other assays above

c1ccccc1
inactive: [14]

COC(=O)c1ccc(C=O)cc1
inactive: [15]

COCC(=O)O
inactive: [16] > 92 µM | [15] | [17]

C/C=C\c1ccc(OC)cc1
inactive: [16] > 92 µM | [18] | [1] | [2] | [3] | [4] | [5] | [6] | [7] | [8] | [9] | [10] | [11] | [12] | [19] | [13]

Cc1ccc([N+](=O)[O-])cc1N
inactive: [20] | [17]

COC(=O)c1ccc(C)cc1
inactive: [20] | [17]

COc1c2ccoc2cc2oc(=O)ccc12
inactive: [15]

CC1(C)CC(N=C=O)CC(C)(CN=C=O)C1 (centres undefined)
inactive: [16] > 92 µM | [20]

CN1CC[C@H](CN2c3ccccc3Sc3ccccc32)C1
inactive: [18] | [12]
active: [2] 1.41 µM | [4] 10 µM | [9] 11.2 µM | [10] 8.91 µM | [11] 6.75 µM | [19] 4.26 µM

NC1=NC(S)C2N=CN=C2N1 (centres undefined)
active: [16] 0.182 µM | [20] 6.31 µM
not listed: [2] | [4] | [9] | [10] | [14] | [15] | [17]
inactive: all other assays above

C=CCOC(=O)c1ccccc1C(=O)OCC=C
inactive: [16] > 92 µM | [17]

S=C1NC=NC2N=CNC12 (centres undefined)
inactive: [18] | [1] | [3] | [4] | [8] | [9] | [10] | [13]

O=C1c2ccccc2C(=O)C1c1ccc2ccccc2n1
inactive: [17]

Cc1ccc([N+](=O)[O-])c(C)c1
inactive: [15]

CCCCCCCCCCCCCCC1CO1 (centres undefined)
inactive: [14]

CN(C)CCCCCCN(C)C
inactive: [16] > 92 µM | [15] | [20] | [14] | [18] | [1] | [2] | [3] | [4] | [5] | [6] | [7] | [8] | [9] | [10] | [11] | [12] | [19] | [13]

O=C(O)CC(C(=O)O)C(CC(=O)O)C(=O)O (centres undefined)
inactive: [14]

C1OCOCO1
not listed: [5] | [14] | [15] | [16] | [17] | [20]
inactive: all other assays above
